# Hit rate of the full screen: of about 310,000 compounds, about 14,000 (4.5%) showed an effect of 50% or more. The effect is printed as a negative number. What follows is part of a selection rich in strong results, with near analogues and random picks from the rest.
# Biological target: human ether-à-go-go-related gene (hERG) potassium channel (human, UniProt Q12809)
# Assay: primary screen, population patch clamp on CHO cells stably expressing hERG; higher = less effect of the substance
# 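Also: peak tail current of the secondary pulse compared with the same well before compound.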
# human ether-à-go-go-related gene (hERG) potassium channel, sequence (Q12809 whole entry, looked up): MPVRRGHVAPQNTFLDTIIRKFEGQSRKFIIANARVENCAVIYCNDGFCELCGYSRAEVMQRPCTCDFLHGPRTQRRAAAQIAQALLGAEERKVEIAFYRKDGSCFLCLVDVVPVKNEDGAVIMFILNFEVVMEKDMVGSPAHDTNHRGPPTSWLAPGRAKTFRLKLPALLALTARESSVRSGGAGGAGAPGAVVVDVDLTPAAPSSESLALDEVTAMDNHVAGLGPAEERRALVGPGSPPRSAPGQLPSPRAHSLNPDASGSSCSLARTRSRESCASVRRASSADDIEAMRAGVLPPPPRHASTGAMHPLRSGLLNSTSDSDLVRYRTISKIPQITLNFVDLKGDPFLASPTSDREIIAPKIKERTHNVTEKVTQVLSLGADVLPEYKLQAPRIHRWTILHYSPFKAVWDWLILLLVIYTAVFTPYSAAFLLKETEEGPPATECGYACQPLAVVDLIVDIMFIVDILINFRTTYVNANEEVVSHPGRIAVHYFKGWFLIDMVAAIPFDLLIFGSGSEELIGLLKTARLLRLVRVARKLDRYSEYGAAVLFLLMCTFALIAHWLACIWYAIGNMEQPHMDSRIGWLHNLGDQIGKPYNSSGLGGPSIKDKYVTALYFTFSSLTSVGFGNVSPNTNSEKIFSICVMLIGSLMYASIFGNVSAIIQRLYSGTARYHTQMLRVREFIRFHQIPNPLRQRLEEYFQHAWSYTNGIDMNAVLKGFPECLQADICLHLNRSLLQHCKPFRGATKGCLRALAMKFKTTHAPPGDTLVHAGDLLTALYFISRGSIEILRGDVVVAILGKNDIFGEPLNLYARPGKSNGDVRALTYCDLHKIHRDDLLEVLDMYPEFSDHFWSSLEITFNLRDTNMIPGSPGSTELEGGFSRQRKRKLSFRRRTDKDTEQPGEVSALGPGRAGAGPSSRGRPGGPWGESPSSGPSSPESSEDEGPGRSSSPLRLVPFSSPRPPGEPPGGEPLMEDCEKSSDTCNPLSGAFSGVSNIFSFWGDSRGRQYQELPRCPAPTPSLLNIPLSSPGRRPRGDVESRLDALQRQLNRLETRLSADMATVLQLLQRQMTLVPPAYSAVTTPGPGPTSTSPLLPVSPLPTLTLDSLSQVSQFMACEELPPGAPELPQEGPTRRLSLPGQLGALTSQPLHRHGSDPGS
row,SMILES,"hERG current change (%, negative = inhibition) at 10uM"
1,COc1ccc(OC)c(S(=O)(=O)N2CCN(CC(O)COc3ccc(C#N)cc3)CC2)c1 (stereo not drawn),-66.2%
2,COc1ccccc1N1C(=O)c2ccc(C(=O)Nc3cccc(C(C)=O)c3)cc2C1=O,1.69%
3,Cc1c(NC(=O)OCCNC(=O)COc2ccc(Cl)cc2Cl)sc(=S)n1C,-5.51%
4,CCCCNC(=O)c1onc(CSc2ccc(Cl)cc2)c1C(=O)NCCCC,-20.5%
5,Cc1ccc(C2Nc3ccccc3NC3=C2C(=O)CC(C)(C)C3)c(O)c1 (stereo not drawn),3.15%
6,O=S(=O)(c1ccc(OC(F)(F)F)cc1)N1CCC(O)(c2cccc(C(F)(F)F)c2)CC1,-4.35%
7,COC(=O)c1ccc(N2CCN(CC(=O)c3ccc(C)cc3)CC2)c([N+](=O)[O-])c1,-65%
8,CCOC(=O)c1c(C)[nH]c(C)c1S(=O)(=O)NCc1cc(C)ccc1C,-6.49%
9,CCC(CC)C(=O)N1CC(=O)Nc2ccc(F)cc2C1c1ccccc1 (stereo not drawn),-11.4%
10,Cn1c(Cc2ccccc2)nnc1SCC(=O)N1CCN(c2ccccc2)CC1,-14.5%
11,O=C1N=NC2=C1c1c3ccccc3c(O)n1CC2,3.49%
12,Brc1cc2c(cc1Br)OCCOCCOCCOCCO2,-76.5%
13,COC(=O)c1[nH]c(C)c(/C(O)=C2\C(=O)C(=O)N(CCN(C)C)C2c2cc(OC)ccc2OC)c1C (stereo not drawn),13.6%
14,ClC1(Cl)CC1CSc1nnc(-c2ccncc2)o1 (stereo not drawn),-16.3%
15,Cc1csc(C(C#N)C(=O)c2ccc(S(=O)(=O)N3CCCC3)cc2)n1 (stereo not drawn),5.45%
16,Cc1cc(C)c(S(=O)(=O)NCC2CCC(C(=O)NCc3ccc4c(c3)OCO4)CC2)c(C)c1 (stereo not drawn),-1.15%
17,CCCCn1c(SCC(=O)Nc2cc(C)on2)nnc1-c1cccs1,-48.3%
18,COc1ccc(S(=O)(=O)N2CCOC2CNC(=O)C(=O)NCc2ccncc2)cc1OC (stereo not drawn),10.3%
19,O=C(Nc1nc(-c2cc(Cl)sc2Cl)cs1)c1ccc(Br)s1,-6.05%
20,CCOC(=O)C1=C(O)/C(=C/c2ccc(OCC(=O)Nc3ccc(C)cc3)cc2)N=C1C,10.6%
21,Cc1ccc(S(=O)(=O)N(C)CC(=O)Nc2ccncc2)cc1,-8.2%
22,COc1cccc(-c2nc(CS(=O)(=O)CC(=O)Nc3cc(F)ccc3F)c(C)o2)c1,8.16%
23,CC(=O)c1ccc(N2CCN(c3ccc(S(=O)(=O)NCCCN(C)C)cc3[N+](=O)[O-])CC2)cc1,-18.1%
24,CCN(C(=O)CN1CCOCC1)c1c(N)n(Cc2ccccc2)c(=O)[nH]c1=O,22.2%
25,COc1ccc(CCC(C)NCCc2ccccc2)cc1 (stereo not drawn),-29.6%
26,COc1ccc(NS(=O)(=O)c2ccc(C)c(C(=O)N(C)CC(=O)Nc3cccc(OC)c3)c2)cc1,-9.42%
27,Cc1ccc(S(=O)(=O)N(C)C)cc1NC(=O)c1ccc(OC(F)(F)F)cc1,-51.3%

row,SMILES,"hERG current change (%, negative = inhibition) at 10uM"
1,O=C(Nc1cccc(S(=O)(=O)N2CCCC2)c1)c1ccccc1OC(F)F,-13.7%
2,O=C(CNc1ccc2ccccc2c1)N/N=C/c1ccc(OC(=O)/C=C/c2ccco2)cc1,22.7%
3,COc1cc(C(=O)OCC(=O)Nc2cccc(S(=O)(=O)N3CCOCC3)c2)ccc1OCC(C)C,18.3%
4,CN(C)CCN(C(=O)c1ccc2c(c1)OCCO2)c1nc2ccc(Cl)cc2s1.Cl,-1.19%
5,O=C(COC(=O)/C=C/c1ccc(OC(F)F)cc1)NCCN1C(=O)CSC1=O,-60.8%
6,CCN(CC)CC(=O)NN(Cc1ccccc1)c1ccccc1.O=C(O)C(=O)O,-73.6%
7,Cc1cccc(N2CCN(C(=O)c3ccccc3SCC(=O)N3CCCC3)CC2)c1C,-34.7%
8,Cc1cc2c(cc1S(=O)(=O)NCc1ccc(Cl)cc1)OCC(=O)N2,-57.9%
9,O=C(c1ccc(Cl)c(S(=O)(=O)Nc2ccc(F)cc2)c1)N1CCN(c2ccccn2)CC1,-33.9%
10,O=C(Nc1ccccc1N1CCCC1)c1ccccc1Cl,6.75%
11,CCOC(=O)COc1nc(Nc2ccccc2C)nc(N(C)C)n1,1.92%
12,COc1ccc(-n2cc(CN(C)Cc3n[nH]c(=O)[nH]3)c(-c3cccc(F)c3)n2)cc1,-15.4%
13,COc1ccc(-n2c(SCC(=O)OC(C)C)nnc2-c2ccccn2)cc1,-14.4%
14,Cc1ccccc1S(=O)(=O)Oc1ccccc1C(=O)Oc1ccccc1,-1.26%
15,CCN(CC)C(=N)/C(C#N)=N/Nc1ccccc1,-15.7%
16,COc1ccc(/C=N/NC(=O)c2ccc(OC)c(OC)c2)cc1COc1c(F)c(F)c(F)c(F)c1F,5.91%
17,CC(=O)n1cc([C@H]2C=C(C(=O)N3CCOCC3)O[C@@H](OCCCCO)C2)c2ccccc21,-17.1%
18,CCC(=O)N1CCN(c2ccc(Cl)cc2NC(=O)c2ccc3c(c2)OCCO3)CC1,-37.2%
19,O=C(c1ccco1)N(Cc1cccc(Cl)c1)C1CCS(=O)(=O)C1 (stereo not drawn),-59%
20,Cc1cccc(NC(=O)CC2c3ccccc3Oc3ccccc32)c1,18%
21,COc1cccc(-c2nn3c(-c4cccc(C)c4)nnc3s2)c1,17.5%
22,Fc1ccc(NCc2nnc(SCc3nnc(-c4ccccc4)o3)n2Cc2ccccc2)cc1,-46%
23,CC(CCc1ccccc1)NC(=O)CNC(=O)c1cccs1 (stereo not drawn),-5.72%
24,COc1cc(C(=O)N2CCN(C(=O)c3cc(-c4ccc(Br)cc4)n[nH]3)CC2)cc(OC)c1OC,-73.3%
25,Cc1c(Cl)cccc1N1C(=O)C2ON(c3ccccc3)C(c3cccnc3)C2C1=O (stereo not drawn),4.12%
26,Cc1cccc(CSCc2ccc(C(=O)NC3CCCC3)o2)c1,-55.5%
27,COc1ccc(CN2CCCC(CNC(=O)c3ccc(F)cc3)C2)c(F)c1 (stereo not drawn),-75.4%
